Compounds without any hit were thinned out: in the full panel of roughly 83,000, 20% have a hit.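 Single-dose data. Exposure time 48 hours. Values below 10 considered active.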 Calls of active or inactive are those of the source.
How the values were obtained:
Experiment in all cases: NCI-60 one-dose screen, 48 h (100 = growth as untreated, 0 = no growth, -100 = all killed)
Conditions in all cases: 10 µM unless noted
NCI-H23 lung = tested on: NCI-H23 lung
NCI-H226 lung = tested on: NCI-H226 lung
NCI-H322M lung = tested on: NCI-H322M lung
HOP-62 NSCLC = tested on: HOP-62 NSCLC
NCI-H460 lung = tested on: NCI-H460 lung
NCI-H522 lung = tested on: NCI-H522 lung
A549/ATCC NSCLC = tested on: A549/ATCC NSCLC
786-0 renal = tested on: 786-0 renal
DU-145 prostate = tested on: DU-145 prostate
COLO 205 colon = tested on: COLO 205 colon

Measured: growth

Cc1c(C(N)=O)sc2nc(SCC(=O)Nc3ccc(Cl)cc3)n(-c3ccccc3)c(=O)c12
inactive: NCI-H23 lung 106% | NCI-H226 lung 108% | NCI-H322M lung 105% | HOP-62 NSCLC 109% | NCI-H460 lung 106% | NCI-H522 lung 89.2% | A549/ATCC NSCLC 116% | 786-0 renal 104% | DU-145 prostate 120%

O=C1OC(c2ccc(-c3ccccc3)cc2)=C/C1=C/c1cccs1
inactive: NCI-H23 lung 88.6% | NCI-H226 lung 63.6% | NCI-H322M lung 99.7% | HOP-62 NSCLC 101% | NCI-H460 lung 105% | NCI-H522 lung 63% | A549/ATCC NSCLC 83.6% | 786-0 renal 90.3% | DU-145 prostate 103%

CCOC(=O)C(C(C)=O)c1nc2sc3cc(Cl)ccc3n2c(=N)c1C#N (configuration not stated)
inactive: NCI-H23 lung 78.2% | NCI-H226 lung 43% | NCI-H322M lung 105% | HOP-62 NSCLC 102% | NCI-H460 lung 96.1% | NCI-H522 lung 95.2% | A549/ATCC NSCLC 90.7% | 786-0 renal 84.5% | DU-145 prostate 109%

O=C1Cc2cc(CCN3CCN(CCOCCO)CC3)c(Cl)cc2N1Cc1ccc(-c2ccccc2-c2nn[nH]n2)cc1
inactive: NCI-H23 lung 85.8% | NCI-H226 lung 81.8% | NCI-H322M lung 108% | HOP-62 NSCLC 91.6% | NCI-H460 lung 90% | NCI-H522 lung 79.4% | A549/ATCC NSCLC 87.1% | 786-0 renal 86.8% | DU-145 prostate 117%

CC(C)[C@]12O[C@H]1[C@@H]1O[C@]13[C@]1(O[C@H]1C[C@H]1C4=C(CC[C@@]13C)C(=O)OC4)[C@@H]2OC(=O)CN(C)C
inactive: NCI-H226 lung 10.6% | HOP-62 NSCLC 19.2% | A549/ATCC NSCLC 18.4% | 786-0 renal 12.9%
active: NCI-H23 lung -19.4% | NCI-H322M lung -7.07% | NCI-H460 lung 0.675% | NCI-H522 lung -41.8% | DU-145 prostate 3.28%

O=Cc1c[nH]c2ccc(NC(=O)OCc3ccccc3)cc12
inactive: NCI-H23 lung 95.4% | NCI-H226 lung 89.7% | NCI-H322M lung 88.6% | HOP-62 NSCLC 105% | NCI-H460 lung 68.4% | NCI-H522 lung 94.1% | A549/ATCC NSCLC 106% | 786-0 renal 95.8% | DU-145 prostate 113%

CC(C)(C)c1ccc(S(=O)(=O)O)s1
inactive: NCI-H23 lung 115% | NCI-H226 lung 107% | NCI-H322M lung 111% | HOP-62 NSCLC 99% | NCI-H460 lung 106% | NCI-H522 lung 89.6% | A549/ATCC NSCLC 99.2% | 786-0 renal 95.6% | DU-145 prostate 108%

COc1cc(OC)c2sc(-c3ccc(-n4cncc4-c4ccc(N)cc4)cc3)nc2c1
inactive: NCI-H23 lung 101% | NCI-H226 lung 98.7% | NCI-H322M lung 84.7% | HOP-62 NSCLC 110% | NCI-H460 lung 78.7% | NCI-H522 lung 84.8% | A549/ATCC NSCLC 60% | 786-0 renal 71.8% | DU-145 prostate 80.3%

CCOc1ccccc1C(=O)OCC(=O)Nc1cccc(S(=O)(=O)N(C)C)c1
inactive: NCI-H23 lung 101% | NCI-H226 lung 100% | NCI-H322M lung 124% | HOP-62 NSCLC 94.2% | NCI-H460 lung 102% | NCI-H522 lung 95.1% | A549/ATCC NSCLC 87.8% | 786-0 renal 109% | DU-145 prostate 115%

Cc1nc(N)[nH]c(=O)c1C
inactive: NCI-H23 lung 97.4% | NCI-H226 lung 97% | NCI-H322M lung 96.6% | HOP-62 NSCLC 103% | NCI-H460 lung 106% | NCI-H522 lung 102% | A549/ATCC NSCLC 103% | 786-0 renal 103% | DU-145 prostate 109%

CCN(CC)c1ccc(CN(CC(=O)c2ccc(Cl)c(Cl)c2)Cc2ccccc2)cc1
inactive: NCI-H23 lung 97.6% | NCI-H226 lung 90.9% | NCI-H322M lung 110% | HOP-62 NSCLC 96.9% | NCI-H460 lung 101% | NCI-H522 lung 106% | A549/ATCC NSCLC 107% | COLO 205 colon 104% | DU-145 prostate 104%

Cc1c(C(N)=O)sc2ncn(Cc3ccccc3)c(=O)c12
inactive: NCI-H23 lung 101% | NCI-H226 lung 96.8% | NCI-H322M lung 79% | HOP-62 NSCLC 95.4% | NCI-H460 lung 108% | NCI-H522 lung 103% | A549/ATCC NSCLC 85.7% | 786-0 renal 96.1% | DU-145 prostate 113%

Nc1nc2ncc(CCNc3ccc(C(=O)NC(CCC(=O)O)C(=O)O)cc3)nc2c(=O)[nH]1 (configuration not stated)
inactive: NCI-H23 lung 43.3% | NCI-H226 lung 102% | NCI-H322M lung 122% | HOP-62 NSCLC 90.6% | NCI-H460 lung 108% | NCI-H522 lung 28% | 786-0 renal 93.1% | COLO 205 colon 118% | DU-145 prostate 109%

O=NC1CC=CCC1c1ccccc1 (configuration not stated)
inactive: NCI-H23 lung 106% | NCI-H226 lung 105% | NCI-H322M lung 118% | HOP-62 NSCLC 98.7% | NCI-H460 lung 112% | NCI-H522 lung 109% | 786-0 renal 106% | COLO 205 colon 117% | DU-145 prostate 124%

CCC(c1ccccc1)c1noc(CCN(CC)CC)n1 (configuration not stated)
active: NCI-H522 lung -8.89%
inactive: NCI-H23 lung 99.5% | NCI-H226 lung 90.7% | NCI-H322M lung 109% | HOP-62 NSCLC 97.4% | NCI-H460 lung 103% | 786-0 renal 108% | COLO 205 colon 114% | DU-145 prostate 100%

COc1ccc(C(=O)COc2cccc(/C=C3\Oc4ccc5ccccc5c4C3=O)c2)cc1
active: NCI-H522 lung -0.888%
inactive: NCI-H23 lung 10.3% | NCI-H226 lung 71.7% | NCI-H322M lung 106% | HOP-62 NSCLC 89.8% | NCI-H460 lung 100% | 786-0 renal 100% | COLO 205 colon 77.3%

Cc1cccc(Cl)c1NC(=O)c1ccc2nc(NC(=O)NC3CC(C)(C)NC(C)(C)C3)sc2c1
inactive: NCI-H23 lung 91% | NCI-H226 lung 103% | NCI-H322M lung 81.8% | HOP-62 NSCLC 68.3% | NCI-H460 lung 101% | NCI-H522 lung 88.6% | 786-0 renal 84.6% | COLO 205 colon 15.3% | DU-145 prostate 103%

O=C(/C=C/c1cc2ccccc2[nH]c1=O)c1ccc(O)cc1
inactive: NCI-H23 lung 56.9% | NCI-H226 lung 98.7% | NCI-H322M lung 51.8% | HOP-62 NSCLC 42.5% | 786-0 renal 62.6% | COLO 205 colon 105%
active: NCI-H460 lung 1.97% | NCI-H522 lung -44.1% | DU-145 prostate -44.1%

CCC1=C(c2ccc(OC)cc2)C(C)Oc2cc(OC(C)=O)ccc21 (configuration not stated)
inactive: NCI-H23 lung 82% | NCI-H226 lung 83.1% | NCI-H322M lung 116% | HOP-62 NSCLC 99.7% | NCI-H460 lung 93% | NCI-H522 lung 78.8% | 786-0 renal 101% | COLO 205 colon 103% | DU-145 prostate 102%

CC1=CC(=O)C(C(C)=Nc2ccccc2Cl)C(=O)O1 (configuration not stated)
inactive: NCI-H23 lung 142% | NCI-H226 lung 104% | NCI-H322M lung 121% | HOP-62 NSCLC 109% | NCI-H460 lung 109% | A549/ATCC NSCLC 116% | 786-0 renal 114% | COLO 205 colon 129% | DU-145 prostate 110%

CCC(CCC(C)C1CCC2C3CC=C4CC(O)CCC4(C)C3CCC12C)C(C)C (configuration not stated) (tested in a mixture with another compound)
inactive: NCI-H23 lung 112% | NCI-H226 lung 101% | NCI-H322M lung 145% | HOP-62 NSCLC 114% | NCI-H460 lung 96.6% | NCI-H522 lung 116% | 786-0 renal 96% | COLO 205 colon 107% | DU-145 prostate 115%

CCN(CC)CCOc1ccc(C2=C(c3ccccc3)CCc3cc(OC)ccc32)cc1
active: NCI-H23 lung -11.6% | HOP-62 NSCLC -74.9% | NCI-H460 lung -55.9% | NCI-H522 lung -25.3% | 786-0 renal -82.3% | COLO 205 colon -69.6%
inactive: NCI-H226 lung 58.6% | NCI-H322M lung 17.6% | DU-145 prostate 41.3%

O=c1[nH]c(=O)n(C2CC(O)C(CO)O2)cc1C(F)(F)F (configuration not stated)
inactive: NCI-H226 lung 57% | NCI-H322M lung 76% | HOP-62 NSCLC 33.1% | NCI-H460 lung 19.2% | 786-0 renal 12.7% | COLO 205 colon 69.2%
active: NCI-H23 lung -5.01% | NCI-H522 lung -12% | DU-145 prostate 6.03%

CC(=O)NCCSC(=O)C(=O)SCCNC(C)=O
inactive: NCI-H23 lung 109% | NCI-H226 lung 103% | NCI-H322M lung 144% | HOP-62 NSCLC 107% | NCI-H460 lung 114% | NCI-H522 lung 125% | 786-0 renal 95.5% | COLO 205 colon 122% | DU-145 prostate 116%

COc1cccc(CCC2C(=O)CCCC2=O)c1
inactive: NCI-H23 lung 103% | NCI-H226 lung 111% | NCI-H322M lung 102% | HOP-62 NSCLC 106% | NCI-H460 lung 117% | A549/ATCC NSCLC 108% | 786-0 renal 108% | COLO 205 colon 99.5% | DU-145 prostate 105%

CCCCC(C#N)C(N)=O (configuration not stated)
inactive: NCI-H23 lung 105% | NCI-H226 lung 102% | NCI-H322M lung 110% | HOP-62 NSCLC 99% | NCI-H460 lung 111% | NCI-H522 lung 96.7% | 786-0 renal 96.4% | COLO 205 colon 124% | DU-145 prostate 104%

CN1CCN(Cc2ccc(NC(=O)c3[nH]ncc3Nc3ccnc4ccnn34)cc2)CC1
inactive: NCI-H23 lung 62.3% | NCI-H226 lung 65.7% | NCI-H322M lung 79.6% | HOP-62 NSCLC 93.5% | NCI-H460 lung 63.7% | NCI-H522 lung 55.7% | A549/ATCC NSCLC 81.3% | COLO 205 colon 39.5% | DU-145 prostate 47.4%

Cn1cc(-c2nc(-c3c[nH]c4ncc(F)cc34)cs2)c2cccnc21
inactive: NCI-H23 lung 92.1% | NCI-H226 lung 98.8% | NCI-H322M lung 107% | HOP-62 NSCLC 108% | NCI-H460 lung 96.3% | A549/ATCC NSCLC 107% | 786-0 renal 94.4%

Nc1cc(Cl)c(S(N)(=O)=O)cc1S(N)(=O)=O
inactive: NCI-H23 lung 87.1% | NCI-H226 lung 92.8% | NCI-H322M lung 87.9% | HOP-62 NSCLC 111% | NCI-H460 lung 106% | NCI-H522 lung 68.8% | 786-0 renal 100% | COLO 205 colon 109% | DU-145 prostate 121%

CCS(=O)(=O)OCCCl
inactive: NCI-H23 lung 22.4% | NCI-H226 lung 98.4% | NCI-H322M lung 103% | HOP-62 NSCLC 108% | NCI-H460 lung 107% | NCI-H522 lung 14.3% | 786-0 renal 96.5% | COLO 205 colon 102% | DU-145 prostate 116%
